The values below come from PubChem BioAssay (EPA / NIEHS).

Records with an inconclusive call do not appear. Calls of active or inactive are those of the source. How the source made its calls, unless noted: active means hit-call score of the fitted dose curve at least 0.9, where 1 is the maximum; inactive means score below 0.9.

For orientation: AC50 means the concentration at which the activity in the assay is half-maximal.

The test system of one assay is DIO1 (gene 1733). The experiment in a line: CCTE_GLTED_hDIO1: CCTE's human Deiodinase 1 (DIO1) Inhibition Assay, Great Lakes Toxicology and Ecology Division (GLTED) Lab (AID 2283987; active means hit-call score of the fitted dose curve at least 0.9, where 1 is the maximum;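 further: isolated human DIO1 enzyme in a cell-free setup rather than cells; enzyme activity read as free iodide liberated from substrate via Sandell-Kolthoff colorimetry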). In outline:
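Cell-free human DIO1 enzyme incubated 3 h with test chemical; iodide freed from substrate then measured by Sandell-Kolthoff absorbance. Run in triplicate; loss of signal relative to DMSO taken as inhibition.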

A short description of assay [1]: CCTE_Simmons_MITO_basal_resp_rate: CCTE's HepG2 Seahorse XF Respirometric Screening Assay at Basal Respiratory State, Simmons Lab (AID 2284001). The note with it: actives raise or lower the signal. In short, it runs like this: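 HepG2 respirometry; 7-pt titration 125 nM–100 uM final; kinetic OCR at 6 min intervals for 72 min; n=3 biological, technical singles; DMSO baseline, gain or loss fit; fenpyroximate (decrease) and 2,4-DNP (increase) controls.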

Assay [2] is described as follows: CCTE_Simmons_MITO_max_resp_rate: CCTE's HepG2 Seahorse XF Respirometric Screening Assay at Maximal Respiratory State [uncoupled], Simmons Lab (AID 2284002). Particulars: actives raise or lower the signal. In short, it runs like this:
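HepG2 oxygen consumption measured on Seahorse XF after FCCP uncoupling, following test compound injection; 7 concentrations from 125 nM to 100 uM final. Readings every 6 min over 72 min, three biological replicates; bidirectional fit versus DMSO.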

Assay [3] in a line: CCTE_Simmons_MITO_inhib_resp_rate: CCTE's HepG2 Seahorse XF Respirometric Screening Assay at Inhibited Respiratory State [full ETC block], Simmons Lab (AID 2284006). The note with it: actives raise or lower the signal. In short, it runs like this:
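HepG2 cells on Seahorse XF96; oxygen consumption measured after test compound, then FCCP, then rotenone/antimycin A injections over 72 min. Test chemicals at 7 concentrations, 125 nM–100 uM final. OCR fitted bidirectionally versus DMSO.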

Assay [4] can be described thus: CCTE_Shafer_MEA_acute_spike_number: CCTE's Neural Acute Assay for Total Number of Spikes, Shafer Lab (AID 2284008).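 On AC50: curve fitted for decrease in spike count so AC50 reflects inhibitors.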 In outline: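 Rat primary cortical neurons on 48-well MEA plates, DIV 13 or 15, at 37 C. 40 min baseline then 40 min with compound (0.03-40 uM); spikes detected at 8x rms noise, expressed as percent change from baseline.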
Assay [5] in a line: CCTE_Shafer_MEA_acute_firing_rate_mean: CCTE's Neural Acute Assay for Mean Firing Rate, Shafer Lab (AID 2284009).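 Further: analyzed for loss of signal so actives lower firing rate relative to DMSO.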 In outline:
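Percent change in well-mean firing rate was derived from extracellular spikes detected at 8x rms noise (300-5000 Hz band-pass) before and after a 40-min compound exposure. Cultures were primary rat cortical neurons, tested at 0.03-40 uM.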

A short description of assay [6]: CCTE_Harrill_HTTr_Viability_MCF7: CCTE's 6-hour Cell Viability Assessment for the High-Throughput Transcriptomics (HTTr) Platform, in MCF-7 cells cultured in DMEM + 10% fetal bovine serum, Harrill Lab (AID 2284010). In outline:
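Membrane integrity was scored by high-content imaging of propidium iodide dye exclusion after a 6 h exposure across an eight-point dilution series. Data were fitted bidirectionally relative to DMSO as negative control and baseline.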

The nature of assay [7]: CCTE_Harrill_HTTr_CellCount_MCF7: CCTE's Cell Proliferation Assessment for the High-Throughput Transcriptomics (HTTr) Platform, Harrill Lab (AID 2284012; active means hit-call score of the fitted dose curve at least 0.9, where 1 is the maximum;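 further: cells exposed to compound for six hours; intended direction is loss of nuclei count meaning fewer cells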). In outline:
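MCF-7 cells were exposed for 6 h to an eight-point dilution series; Hoechst-labeled nuclei were counted by high content imaging. Curves were fitted bidirectionally against DMSO as negative control and baseline, with signal loss indicating reduced cell count.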

Assay [8] in a line: CCTE_Harrill_HTTr_Apoptosis_MCF7: CCTE's 6-hour Apoptosis Assessment for the High-Throughput Transcriptomics (HTTr) Platform, in MCF-7 cells cultured in DMEM + 10% fetal bovine serum, Harrill Lab (AID 2284011). In outline: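 MCF-7 cells in DMEM + 10% FBS exposed 6 h to chemicals over an eight-point dilution series. Caspase-3/7 activation imaged by high-content CellEvent Green staining; fitted bidirectionally versus DMSO.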

For assay [9], the target named is Nucleoli Translocation, AR (gene 367) (UniProt P10275). The experiment in a line: UPITT_HCI_U2OS_AR_TIF2_Nucleoli_Antagonist: University of Pittsburgh U2OS Androgen Receptor-Transcriptional Intermediary Factor 2 (AR-TIF2) Antagonism High Content Imaging Assay for Nucleoli Translocation (AID 2283997; active means hit-call score of the fitted dose curve at least 0.9, where 1 is the maximum). In short, it runs like this:
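Measured quantity was AR-RFP fluorescence localized to nucleoli in engineered U2OS cells also bearing TIF2-GFP, acquired on automated high-content imagers. Primary testing used 20 uM compound; actives were confirmed in triplicate wells.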

Assay [10] shares this target. The experiment in a line: UPITT_HCI_U2OS_AR_TIF2_Nucleoli_Agonist: University of Pittsburgh U2OS Androgen Receptor-Transcriptional Intermediary Factor 2 (AR-TIF2) Agonism High Content Imaging Assay for Nucleoli Translocation (AID 2283998; active means hit-call score of the fitted dose curve at least 0.9, where 1 is the maximum). In outline: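 U2OS cells expressing RFP-tagged human AR and GFP-tagged TIF2; red fluorescence in nucleoli quantified by high-content imaging. Primary screen at 20 uM final (0.2% DMSO); concentration-response 0.195–50 uM (0.5% DMSO), fitted upward versus DMSO.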

The target of assay [11] is Ratio of Nucleoli Translocation and Cytoplasm, AR (gene 367) (UniProt P10275). The experiment in a line: UPITT_HCI_U2OS_AR_TIF2_Nucleoli_Cytoplasm_Ratio_Agonist: University of Pittsburgh U2OS Androgen Receptor-Transcriptional Intermediary Factor 2 (AR-TIF2) Agonism High Content Imaging Assay for Ratio of Nucleoli Translocation and Cytoplasm (AID 2284000; active means hit-call score of the fitted dose curve at least 0.9, where 1 is the maximum;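 further: hits raise the red nucleolar to cytoplasm ratio above vehicle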). In short, it runs like this: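 Read-out first: nucleolar-to-cytoplasm ratio of red (AR-RFP) signal, quantified by high-content imaging in U2OS cells co-expressing TIF2-GFP. Activity is scored as signal increase over DMSO. Single-point screening used 20 uM final (0.2% DMSO).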
Ratio of Nucleoli Translocation and Cytoplasm, AR (gene 367), sequence (P10275 whole entry, looked up): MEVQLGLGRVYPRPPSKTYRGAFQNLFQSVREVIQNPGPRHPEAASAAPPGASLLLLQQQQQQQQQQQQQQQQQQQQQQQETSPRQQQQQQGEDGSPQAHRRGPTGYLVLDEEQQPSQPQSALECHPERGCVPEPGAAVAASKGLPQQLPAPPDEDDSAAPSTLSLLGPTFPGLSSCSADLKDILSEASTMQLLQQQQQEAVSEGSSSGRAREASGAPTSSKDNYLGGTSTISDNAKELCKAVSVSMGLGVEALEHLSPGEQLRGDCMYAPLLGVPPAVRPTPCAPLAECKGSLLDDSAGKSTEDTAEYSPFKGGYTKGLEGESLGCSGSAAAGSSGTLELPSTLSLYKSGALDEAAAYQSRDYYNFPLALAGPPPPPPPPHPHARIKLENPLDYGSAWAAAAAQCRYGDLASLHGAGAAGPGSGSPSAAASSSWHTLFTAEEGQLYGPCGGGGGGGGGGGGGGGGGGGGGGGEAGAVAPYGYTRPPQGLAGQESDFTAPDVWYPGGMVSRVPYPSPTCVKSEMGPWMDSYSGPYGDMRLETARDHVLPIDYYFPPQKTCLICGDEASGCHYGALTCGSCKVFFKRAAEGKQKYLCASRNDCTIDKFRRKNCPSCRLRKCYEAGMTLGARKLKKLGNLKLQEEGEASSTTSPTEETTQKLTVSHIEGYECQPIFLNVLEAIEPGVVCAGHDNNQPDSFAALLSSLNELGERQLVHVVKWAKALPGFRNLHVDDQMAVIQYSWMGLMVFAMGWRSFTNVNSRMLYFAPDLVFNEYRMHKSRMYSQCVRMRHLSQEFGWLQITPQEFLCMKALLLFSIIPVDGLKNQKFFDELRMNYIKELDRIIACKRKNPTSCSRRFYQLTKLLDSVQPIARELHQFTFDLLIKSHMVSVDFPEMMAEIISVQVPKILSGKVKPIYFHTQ

Assay [12] in a line: CCTE_Harrill_HTTr_Viability_PRF_DMEM_24hr: (Pilot) CCTE's 24-hour Cell Viability Assessment for the High-Throughput Transcriptomics (HTTr) Platform, in MCF-7 cells cultured in phenol red-free DMEM + 10% charcoal-stripped fetal bovine serum, Harrill Lab (AID 2283980). In outline: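 MCF-7 cells in phenol red-free DMEM with 10% charcoal-stripped FBS, eight-point dilution series, 24 h exposure. Membrane integrity by propidium iodide exclusion with high content imaging; bidirectional fit vs DMSO.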

Assay [13] can be described thus: CCTE_Harrill_HTTr_Apoptosis_DMEM_6hr: (Pilot) CCTE's 6-hour Apoptosis Assessment for the High-Throughput Transcriptomics (HTTr) Platform, in MCF-7 cells cultured in DMEM + 10% fetal bovine serum, Harrill Lab (AID 2283981). In outline:
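Caspase-3/7 activation read by high content imaging with CellEvent Caspase 3/7 Green in MCF-7 cells (DMEM + 10% FBS), 6 h after dosing; eight-point dilution series. Bidirectional fitting relative to DMSO baseline.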

Assay [14] can be described thus: CCTE_Harrill_HTTr_Apoptosis_DMEM_12hr: (Pilot) CCTE's 12-hour Apoptosis Assessment for the High-Throughput Transcriptomics (HTTr) Platform, in MCF-7 cells cultured in DMEM + 10% fetal bovine serum, Harrill Lab (AID 2283982). In outline: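 MCF-7 cells in DMEM + 10% FBS, exposed 12 h to an eight-point dilution series; caspase-3/7 activation imaged with CellEvent Green. Bidirectional fit versus DMSO.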

The nature of assay [15]: CCTE_Harrill_HTTr_Apoptosis_DMEM_24hr: (Pilot) CCTE's 24-hour Apoptosis Assessment for the High-Throughput Transcriptomics (HTTr) Platform, in MCF-7 cells cultured in DMEM + 10% fetal bovine serum, Harrill Lab (AID 2283983). In short, it runs like this: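 MCF-7 cells in DMEM + 10% FBS, eight-point dilution series, 24 h exposure. Caspase-3/7 activation imaged by high-content imaging with CellEvent Caspase 3/7 Green. Bidirectional curve fitting against DMSO baseline.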

The nature of assay [16]: CCTE_Harrill_HTTr_Apoptosis_PRF_DMEM_6hr: (Pilot) CCTE's 6-hour Apoptosis Assessment for the High-Throughput Transcriptomics (HTTr) Platform, in MCF-7 cells cultured phenol red-free DMEM + 10% charcoal-stripped fetal bovine serum, Harrill Lab (AID 2283984). In outline: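 MCF-7 cells in phenol red-free DMEM + 10% charcoal-stripped FBS, eight-point dilution series, 6 h exposure. Caspase-3/7 activation imaged by high-content imaging with CellEvent Caspase 3/7 Green; bidirectional fit versus DMSO baseline.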

A short description of assay [17]: CCTE_Harrill_HTTr_Apoptosis_PRF_DMEM_12hr: (Pilot) CCTE's 12-hour Apoptosis Assessment for the High-Throughput Transcriptomics (HTTr) Platform, in MCF-7 cells cultured in phenol red-free DMEM + 10% charcoal-stripped fetal bovine serum, Harrill Lab (AID 2283985). In outline: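 MCF-7 cells in phenol red-free DMEM with 10% charcoal-stripped FBS, eight-point dilution series, 12 h exposure. Caspase-3/7 activation imaged by high content imaging with CellEvent Green reagent; bidirectional fit vs DMSO.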

A short description of assay [18]: CCTE_Harrill_HTTr_Apoptosis_PRF_DMEM_24hr: (Pilot) CCTE's 24-hour Apoptosis Assessment for the High-Throughput Transcriptomics (HTTr) Platform, in MCF-7 cells cultured in phenol red-free DMEM + 10% charcoal-stripped fetal bovine serum, Harrill Lab (AID 2283986). In outline: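 MCF-7 cells in phenol red-free DMEM with 10% charcoal-stripped FBS, exposed 24 h across an eight-point dilution series. Caspase-3/7 activation imaged with CellEvent Green by high content imaging; bidirectional fitting against DMSO.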

Nucleoli Translocation, AR (gene 367), sequence (P10275 whole entry, looked up): as above

As for `CCCCCCCCCC[N+](C)(C)CCCCCCCCCC`, the AC50 in the assay with DIO1 (gene 1733) is 40700 nM (active); in assay [1] it was 8580 nM (active); in [2], 26400 nM (active); in [4], 2810 nM (active); in assay [5], 2880 nM (active). The compound was called inactive in assay [3], in assay [6] and in assay [7].

As for `CO/C=C(/C(=O)OC)c1ccccc1COc1cccc(C(F)(F)F)n1`, the AC50 is 2020 nM (active) in [1]; 1300 nM (active) in assay [2]; 1100 nM (active) in [3]; 278 nM (active) in assay [4]; 280 nM (active) in assay [5]. Moreover, the result in assay [6] and in [8] was inactive.

In the case of `O=C(N[C@H]1CN2CCC1CC2)c1cc2ccoc2cn1`, the result in [9], in [10], in assay [11], in [4], in assay [5] and in assay [6] was inactive. For the same compound, the outcome in assay [8] and in assay [7] was inactive.

As to `CCNc1nc(NC(C)C)nc(SC)n1`, the compound was called inactive in assay [9], in assay [1], in assay [2], in assay [3], in [6] and in assay [8].

Regarding `N#Cc1ccc(N(CC(N)=O)CC(F)(F)F)cc1C(F)(F)F`, the outcome in assay [1], in assay [2], in [3], in assay [6] and in assay [8] was inactive.

Take `CCC(C)(c1ccc(O)cc1)c1ccc(O)cc1`: the outcome in [12], in assay [13], in assay [14], in [15], in [16] and in [17] was inactive. Besides, the result in assay [18], in [3], in [4], in assay [5], in assay [6] and in [8] was inactive. In [7], the call was inactive. For the same compound, the results for the AC50 in [1] and in assay [2] were 16900 nM (active) and 25900 nM (active), respectively.

In the case of `Nc1ccc(-c2ccc(N)cc2)cc1`, the call in assay [4] and in assay [5] was inactive.

For the compound `CCCCCCCCCc1ccc(O)cc1`, the half-maximal activity concentration (AC50) is 90300 nM (active) in the assay on DIO1 (gene 1733), 9900 nM (active) in assay [4] and 9870 nM (active) in [5]. For the same compound, the result in assay [6], in assay [8] and in assay [7] was inactive.

On to `O=C(O)C(F)(F)C(F)(F)C(F)(F)C(F)(F)C(F)(F)F`, for which the compound was classed as inactive in assay [4], in assay [5], in assay [6], in assay [8] and in assay [7].

Take `Nn1cnnc1`: the outcome in assay [6], in [8] and in assay [7] was inactive.

With `ClC1=C(Cl)[C@]2(Cl)[C@@H]3[C@@H](Cl)[C@H]4O[C@H]4[C@@H]3C1(Cl)C2(Cl)Cl`, the AC50 in [4] was 106 nM (active); in [5] it was 107 nM (active). Moreover, the outcome in assay [6], in assay [8] and in assay [7] was inactive.

With `Clc1ccc(C(c2ccccc2Cl)C(Cl)(Cl)Cl)cc1` (stereo not drawn), the result in assay [6], in [8] and in assay [7] was inactive.

As for `CCOP(=S)(OCC)SCSC(C)(C)C`, the outcome in [6], in assay [8] and in assay [7] was inactive.

In the case of `Cc1cccc([N+](=O)[O-])c1`, the result in assay [6] and in [8] was inactive.

For the compound `C=CC(N)=O`, the result in assay [4], in [5], in [6], in assay [8] and in assay [7] was inactive.
